Most compounds without a hit are left out; they make up all but 4.8% or so of the library.
DAX1 inh-1: DAX1 (NR0B1) inhibitors on StAR promoter, primary screen, cell-based, luminescence, SF-1 (NR5A1), full-length DAX-1; HEK293T StAR-luciferase reporter, SF-1/DAX-1 repression relief; inhibition, % at 6.8 µM; 370,000 tested, 1.1% active;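 active means inhibition above the mean over all tested compounds plus 3 SD, cut at about 3.6% in these data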;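 further: 0% = DAX-1 cells with DMSO and 100% = cells lacking DAX-1 with DMSO; higher inhibition means more luminescence from relief of DAX-1 repression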
hcDAF-12 act: H. contortus DAF-12 nuclear receptor activators, primary screen, cell-based, luminescence, HEK293, lit1-tk-luc reporter | 370,000 tested, 1.4% active | AID 652067, 2013 | activation, % at 6.8 µM | HEK293 hcDAF-12 lit1-tk-luc reporter; 0% DMSO, 100% Δ7-dafachronic acid;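 active means activation above the mean of all tested compounds plus 3 SD, cut at about 5.5% in these data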;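 further: 100% = response to 3 µM Δ7-dafachronic acid high control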
ssDAF12 agonist: S. stercoralis DAF-12 nuclear receptor activators, primary screen, cell-based, luminescence, HEK293, GRIP1 co-expression, lit1-tk-luc. HEK293 ssDAF-12/GRIP1 lit1-tk-luc reporter; % of 3 µM dafachronic acid response. activation, % at 6.8 µM. 370,000 tested, 1% active. AID 652126, 2013;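 active means activation above the mean over all tested compounds plus 3 SD, cut at about 0.9% in these data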;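 further: 0% = DMSO-only wells and 100% = 3 µM delta7-dafachronic acid wells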
SMARCA2 activ: SMARCA2 (BRM) function activators, primary screen, cell-based, luminescence, high throughput | 370,000 tested, 1% active | MG213 cells, MMTV-luciferase reporter, dexamethasone, overnight | AID 652017, 2013 | activation, % at 9.1 µM; in the data active means activation above about 7.8%;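 further: 0% = vehicle wells and 100% = reference activator wells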
hgDAF12 agonist: H. glycines DAF-12 receptor agonists, primary screen, cell-based, luminescence, HEK293, GAL4 fusion, UAS-luciferase | Nuclear hormone receptor DAF-12 (Heterodera glycines), GAL4 fusion | HEK293 GAL4-hgDAF12 UAS-luciferase reporter, agonist luminescence; normalized to butyrate control | activation, % at 6.8 µM | 370,000 tested, 1.8% active;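 active means activation above a cutoff set at the mean of all screened compounds plus 3 SD, cut at about 10% in these data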;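 further: 0% = DMSO wells and 100% = sodium butyrate wells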
DAX1 inh-2: DAX1 (NR0B1) inhibitors, primary screen, cell-based, HEK293, Gal4-DAX1, luciferase luminescence; Nuclear receptor subfamily 0 group B member 1 (Homo sapiens), P51843; HEK293 Gal4-DAX1 luciferase reporter; inhibition, % at 6.75 µM; 340,000 tested, 0.99% active; AID 504766, 2011;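 active means inhibition above the mean over all tested compounds plus 3 SD, cut at about 4.2% in these data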;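 further: 0% = DAX1-transfected cells with DMSO and 100% = empty-vector control cells with DMSO; inhibition shows as a rise in luminescence from relieved DAX1 repression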
Target sequence (P51843 207-470 limits assumed): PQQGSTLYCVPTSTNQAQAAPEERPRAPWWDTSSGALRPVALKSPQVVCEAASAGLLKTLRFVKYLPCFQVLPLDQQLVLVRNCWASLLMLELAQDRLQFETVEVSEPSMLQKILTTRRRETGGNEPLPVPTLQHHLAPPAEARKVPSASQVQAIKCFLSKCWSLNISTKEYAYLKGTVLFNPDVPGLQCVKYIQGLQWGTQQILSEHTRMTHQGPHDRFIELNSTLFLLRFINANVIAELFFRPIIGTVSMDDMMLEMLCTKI
An asterisk follows results filed as active; / = no result given.

SMILES	DAX1 inh-1	hcDAF-12 act	ssDAF12 agonist	SMARCA2 activ	hgDAF12 agonist	DAX1 inh-2
Cc1ccc(-c2nc3c4ccccc4ccn3c2Cc2ccccc2C(F)(F)F)cc1	1	5	0.9*	-1	2	/
Cc1csc(-c2nc3ccccc3n2C(C)c2nc3ccccc3[nH]2)c1 (stereo not drawn)	1	5.7*	0	-5	-1	/
CCOC(=O)c1ccc(N/C=C/C(=O)c2ccc(OC)c(OC)c2)cc1	-1	-2	-1	-1	2	-1
O=C(Nn1c(SCc2cccc([N+](=O)[O-])c2)nc2ccccc2c1=O)c1ccccc1	3	4	0	-1	13*	2
C[C@H]1CNC(=O)c2c(C(=O)N(C)Cc3ccccc3)ncn21	0	0	-1	-5	-1	/
Cn1c(COc2ccccc2Br)nc2ccccc21	2	4	1	5	10	6.0*
CCOC(=O)C1CCN(C(=O)c2cc(COc3ccc(OC)c4ccccc34)on2)CC1	1	6.3*	0	5	12*	1
CCOC(=O)c1nn(-c2ccc3c(c2)CCN3C(C)=O)cc1O	3.9*	5	0	7	8	-1
CCC1=C(c2ccc(OC)cc2)CCC(C(=O)O)C1C (stereo not drawn)	0	-1	61*	5	0	0
CCCOc1ccc(C(=O)N2CCC(Oc3cccnc3)CC2)cc1	-1	-1	-2	0	-2	/
O=C(Nc1cccc(S(=O)(=O)N2CCCCCC2)c1)c1ccc2ccccc2n1	2	6.4*	0	4	5	1
O=C(CCN1C(=O)S/C(=C\C=C\c2ccccc2)C1=O)Nc1ccc(O)cc1	0	0	0	2	12*	2
O=C(CSc1nnc(-c2ccccc2)n1-c1ccccc1)NN=C/C=C\c1ccccc1[N+](=O)[O-]	-1	-2	-2	-7	-3	/
O=C(Nc1nccs1)C1=COCCO1	-1	0	-1	-2	2	2
Cc1nn(C)cc1/C=C/C(=O)c1ccc(O)cc1	2	3	-1	7	11*	1
Cc1ccc(-c2cc(C#N)c3n(c2=O)CCC3)cc1	0	-1	-1	-1	-1	/
COc1ccc(N2C[C@@]3(O)CC[C@@H](O)[C@@H](OC)[C@@H]3[C@@]2(C)[C@H](O)CC=C(C)C)cc1	-1	1	-1	3	0	/
O=C(COC(=O)c1cc[n+]([O-])cc1)Nc1ccc(Br)cc1	-1	1	0	-2	0	0
CCOC(=O)c1ccc2nc(C)c3c(c2c1)OC(C)C3 (stereo not drawn)	0	1	-2	2	0	-2
CCCCCCOc1ccc(C(CC(=O)NC)C(=O)O)cc1 (stereo not drawn)	1	0	-1	-2	-1	-2
O=C(OCC#CCSc1nnc(-c2cccc3ccccc23)o1)c1ccccc1F	/	-2	0	/	-1	/
CC1CCCCC1N(C(=O)c1cc(C2CC2)on1)C1CCCCC1 (stereo not drawn)	0	-1	-1	-2	12*	/
CCN1CCCCC(NC(=O)Cc2ccccc2)C1=O (stereo not drawn)	-1	-1	-1	-2	3	/
O=c1oc(-c2ccccc2)nc2sc3c(c12)CCCC3	0	2	0	1	0	1
S=C(Nc1ccccc1I)OC1CCC12CCC(c1ccccc1)CC2 (stereo not drawn)	/	0	-1	/	-1	/
SMILES	DAX1 inh-1	hcDAF-12 act	ssDAF12 agonist	SMARCA2 activ	hgDAF12 agonist	DAX1 inh-2
COc1ccc(O)c(C(=O)CC(=O)c2ccc(F)cc2)c1	1	8.1*	1.0*	1	15*	-4
O=C(O)c1ccccc1/C=N/NC(=O)C1CCCC1	1	0	-1	7.9*	1	-1
Cn1ncc(Cl)c1C(=O)Nc1ccc2c(c1)OCO2	1	6.3*	0	1	4	1
Cc1ccc2oc(-c3ccc(NC(=O)c4ccncc4)cc3O)nc2c1	1	0	0	4	12*	1
N#CCC[C@H]1CC[C@]2(CCCN(Cc3ccc(Br)cc3)C2)O1	0	1	-1	-3	-3	/
CCCCN(CC)CCNC(=O)c1cc2c(=O)n(CC)c3ccccc3c2s1	1	3	0	4	-2	3
COc1cccc(-c2nnn(CC(C)=O)n2)c1	1	4	0	0	11*	1
Cc1cc(Cl)ccc1OCC(=O)N/N=C/c1ccc[nH]1	/	-2	-2	/	-2	/
O=C(O)CN1C(=O)/C(=C2\SC(=S)N(C(Cc3ccccc3)C(=O)O)C2=O)c2ccccc21 (stereo not drawn)	0	6.4*	1.2*	-2	1	0
CCOCC(=O)Nc1ccc([N+](=O)[O-])cc1Cl	-2	-1	-1	-2	-1	/
Fc1ccc(C(Nc2ccccn2)c2c[nH]c3ccccc23)cc1 (stereo not drawn)	-1	3	0	-2	-6	0
COc1ccc(C2C(C(=O)Nc3ccc(Cl)c(Cl)c3)CCC(=O)N2c2ccc(OC)cc2)cc1 (stereo not drawn)	0	0	0	-2	-1	/
O=C(/C=C/c1ccc(F)cc1)N1CCc2ccccc2C1	3.8*	4	0	4	5	1
O=c1[nH][nH]c2cc(=O)n(-c3cccc(C(F)(F)F)c3)nc12	0	-1	5.2*	2	-1	0
Cc1csc(NC(=O)/C=C/c2ccc3c(c2)OCO3)n1	4.6*	4	1.1*	2	15*	-2
CCOC(=O)[C@H]1[C@H]2COc3cc(OC)ccc3[C@@H]2N2C(=O)CN(CCc3c[nH]c4ccccc34)C(=O)[C@@]12C	0	4	-1	-1	2	-1
CC(C)Cc1nnc(NC(=O)C2=COCCO2)s1	3.8*	2	-1	1	7	2
O=C(C(=O)N1CCC(CNS(=O)(=O)c2ccccc2)CC1)c1cc2ccccc2o1	0	-1	-2	-4	-2	/

Source: PubChem (The Scripps Research Institute Molecular Screening Center)
